Results on 11 compounds are retold here after PubChem BioAssay (NCI).

The nature of assay [1]: NCI Yeast Anticancer Drug Screen. Data for the rad50 strain (AID 155).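 Also: 0% = growth of vehicle-only cultures of the same strain.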 Conditions: S. cerevisiae rad50 strain growth inhibition; at 50.0 µM; stronger effect = higher value. Put shortly: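 Yeast carrying a defined DNA repair defect were exposed to test compounds, and growth was compared with vehicle-treated controls to give percent inhibition.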
Assay [2] in a line: NCI Yeast Anticancer Drug Screen. Data for the mec2-1 strain (AID 157). Conditions: S. cerevisiae mec2-1 strain, at 50.0 µM, stronger effect = higher value. Put shortly: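 Test agents were screened against the mec2-1 yeast strain, with defined DNA repair or cell cycle alteration. Growth was scored as inhibition against vehicle-only controls.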
A short description of assay [3]: NCI Yeast Anticancer Drug Screen. Data for the sgs1 mgt1 strain (AID 161).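 Also: 0% = growth of cultures given vehicle only.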 As to conditions: S. cerevisiae sgs1 mgt1 strain, at 50.0 µM, stronger effect = higher value. Put shortly: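 Read-out: growth inhibition vs vehicle controls. Cells: mutant yeast strain deficient in DNA damage repair.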
The nature of assay [4]: NCI Yeast Anticancer Drug Screen. Data for the cln2 rad14 strain (AID 165).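 Also: 0% = growth equal to vehicle treated cultures.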 Conditions: S. cerevisiae cln2 rad14 strain, at 50.0 µM, stronger effect = higher value. The method, boiled down:
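Growth of compound-exposed yeast (cln2 rad14 genotype) measured and expressed as inhibition relative to vehicle.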

A short description of assay [5]: NCI Yeast Anticancer Drug Screen. Data for the bub3 strain (AID 167). As to conditions: S. cerevisiae bub3 mutant strain, at 50.0 µM, stronger effect = higher value. Put shortly: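 Compounds were applied to a genetically altered yeast strain carrying a cell-cycle control defect. Growth inhibition was scored against vehicle-treated controls.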
Assay [6] can be described thus: NCI Yeast Anticancer Drug Screen. Data for the mlh1 rad18 strain (AID 175). As to conditions: S. cerevisiae mlh1 rad18 strain growth inhibition; at 50.0 µM; stronger effect = higher value. Put shortly:
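In this whole-cell yeast screen, a strain with altered DNA damage repair is challenged with compound, and its growth is measured against matched vehicle-treated controls.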

Compounds without any hit were thinned out: in the full panel of roughly 79,000, 15% have a hit. A number with no mark means an inactive call. Active and inactive are the calls of the source. Rule as the data show it: active = growth inhibition above about 70%; inactive = the rest.

As to `CC1CNC2C(=O)NC(=O)NC2N1` (stereo unspecified), the growth inhibition was 3.15% in assay [1]; 1.95% in assay [2]; -10.2% in assay [3]; -5.25% in assay [4]; 5.2% in assay [5]; -4.7% in assay [6].

As to `OC(c1ccccc1)C1CCCCN1` (stereo unspecified), the growth inhibition in assay [1] was -7.95%; in assay [2], -7.2%; in assay [3] it was 9.8%; in assay [4] it was -12.3%; in assay [5], 11.2%; in assay [6], -17.6%.

Take `CC1CN1P1(N2CC2C)=NP(N2CC2C)(N2CC2C)=NP(N2CC2C)(N2CC2C)=N1` (stereo unspecified): the growth inhibition was -2.45% in assay [1]; 1.3% in assay [2]; 2.75% in assay [3]; 15.7% in assay [4]; -2.2% in assay [5]; 5.5% in assay [6].

With `O=P(O)(O)SP(=O)(O)O.[Co]`, the growth inhibition in assay [1] is 22.2%; in assay [2] it was 6.9%; in assay [3] it was 11.2%; in assay [4] it was -8.9%; in assay [5] it was -12.8%; in assay [6], 14.2%.

`CC1OP(=S)(N2C(=O)c3ccccc3C2=O)OC2CCCCC12` (stereo unspecified): the growth inhibition in assay [1] is 11.8%; in assay [2], 15.6%; in assay [3] it was 4.4%; in assay [4] it was -26.4%; in assay [5], 10.2%; in assay [6], -5.9%.

Turning to `OC1C2CCCCN2C[C@@H](O)[C@H]1O` (stereo partly specified), the growth inhibition in assay [1] is 16.3%; in assay [2], 11.9%; in assay [3] it was 22.1%; in assay [4] it was 22.6%; in assay [5] it was 12%; in assay [6], -34%.

As to `[Mn+3].[O-][Cl+3]([O-])([O-])O.[O-]c1ccccc1C=NCCN1CC1.[O-]c1ccccc1C=NCCN1CC1`, the growth inhibition was 95.5% (active) in assay [1]; 98.7% (active) in assay [2]; 93.5% (active) in assay [3]; 87.1% (active) in assay [4]; 98.8% (active) in assay [5]; 84.2% (active) in assay [6].

As for `CC(=O)CC(C)=O.CC(=O)CC(C)=O.[Mn]`, the growth inhibition was 17.1% in assay [1]; 1.05% in assay [2]; 1.75% in assay [3]; -42.2% in assay [4]; -3.3% in assay [5]; -2.5% in assay [6].

Turning to `CC1(C)C2=CC[C@H]3[C@@H]4CC[C@H](O)[C@@]4(C)CC[C@@H]3[C@@]2(C)CC[C@@H]1O`, the growth inhibition in assay [1] was -2.6%; in assay [2], -16.4%; in assay [3], -4.75%; in assay [4] it was -19.4%; in assay [5] it was 5.35%; in assay [6] it was -3.15%.

Regarding `CCCCOC(=O)c1ccccc1N`, the growth inhibition in assay [1] is -4.3%; in assay [2], -15.5%; in assay [3], -4.2%; in assay [4], -1.85%; in assay [5], 0.2%; in assay [6], -3.6%.

For `COc1ccc(CC(N)c2ccccc2)cc1` (stereo unspecified), the growth inhibition in assay [1] was 8.25%; in assay [2], 18.1%; in assay [3], 6.4%; in assay [4], 10.2%; in assay [5] it was 12.8%; in assay [6] it was -3.5%.
